# According to the supplement of paper PMC4166925:
# ± gives the standard deviation of the averaged measurements. Over roughly 33,000 sequences, “E-score (dimensionless, -0.5 to 0.5)” has its median near -0.046; the highest 2% begin near 0.36. The full list was thinned out, with the highest values kept by preference.
# Tested on: T1, SpTbr T-box DNA-binding domain (GST fusion)
# T1 sequence: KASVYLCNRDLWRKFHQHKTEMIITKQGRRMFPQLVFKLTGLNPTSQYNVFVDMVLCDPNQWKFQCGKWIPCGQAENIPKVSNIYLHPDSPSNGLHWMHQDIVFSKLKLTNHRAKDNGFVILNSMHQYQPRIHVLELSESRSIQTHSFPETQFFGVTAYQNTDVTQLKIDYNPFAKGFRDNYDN
# Assay: PBM E-score of 8-mer (E-score (dimensionless, -0.5 to 0.5)); Tbr is Tbrain of the sea star Patiria miniata (Pm) or the sea urchin Strongylocentrotus purpuratus (Sp); higher = stronger binding preference
# Conditions: the construct has about 5 more residues each side
# In short: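 Each ungapped 8-mer received an enrichment E-score from the Universal PBM Analysis Suite, averaged over duplicate arrays. The proteins were Tbr T-box DNA-binding domains, covering the whole T-box plus about five flanking residues, fused to GST and expressed in BL21 E. coli at 20 °C before glutathione affinity purification. Universal Agilent oligonucleotide arrays were made double-stranded by primer extension and incubated with 200 nM protein in PBS (pH 7.5). The arrays were then scanned and quantified, and every 8-mer was scored from probe intensities.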
row,Sequence,PBM E-score of 8-mer
1,ACGTAGGG,-0.127 ± 0.051
2,GGGGTCGA,-0.0352 ± 0.02
3,CACCTGGA,0.297 ± 0.025
4,ATGTGACC,0.169 ± 0.046
5,CCACTTGC,0.192 ± 0.049
6,ACCCATTC,-0.15 ± 0.062
7,AAACGTGA,0.156 ± 0.0067
8,AGAGAGAG,0.0384 ± 0.024
9,GACTCGAC,-0.0494 ± 0.0017
10,ACTTAGAG,-0.0957 ± 0.015
11,ATCGACAG,0.286 ± 0.005
12,TCACTTCA,0.151 ± 0.018
13,GAGACACA,0.15 ± 0.01
14,ATTGAGGG,-0.243 ± 0.003
15,CCTCCACG,0.0268 ± 0.029
16,CAGACCCA,-0.0355 ± 0.018
17,CGTTAGGA,-0.0398 ± 0.0099
18,GTCACAAC,0.293 ± 0.0073
19,CGCGAAGA,0.371 ± 0.01
20,CGCACATC,0.338 ± 0.022
21,CGCACAGC,0.122 ± 0.012
22,GAACACCC,0.116 ± 0.0077
23,ACAATTCA,0.163 ± 0.069
24,CGTGCTAA,0.349 ± 0.0041
25,TCGTAGCA,0.128 ± 0.038

row,Sequence,PBM E-score of 8-mer
1,GCGTGTGA,0.399 ± 0.0074
2,AACAGGTC,0.107 ± 0.0057
3,AGACCTTC,-0.26 ± 0.016
4,ACTGCGAT,0.117 ± 0.0014
5,CAGGGGTC,-0.231 ± 0.086
6,TATGTTAA,0.0661 ± 0.067
7,AGCCGTCG,0.0127 ± 0.019
8,AAGTCCCA,-0.0384 ± 0.044
9,ATCTGCCG,-0.21 ± 0.071
10,CGATGACG,0.0899 ± 0.049
11,TATTCGAA,-0.0307 ± 0.088
12,CATTCGCG,0.389 ± 0.0059
13,GGGTGGCA,0.288 ± 0.014
14,AGGTGATC,0.116 ± 0.085
15,AGTGTCAA,0.453 ± 0.0054
16,ACTCACGG,0.061 ± 0.057
17,AACACCCT,0.4 ± 0.0049
18,CCTTACAC,0.3668 ± 0.0022
19,AAACCTGA,-0.00426 ± 0.071
20,AACACTTA,0.386 ± 0.031
21,ATCACCTC,0.387 ± 0.0097
22,ATCGCAAC,0.232 ± 0.0099
23,CGGTGCTA,0.258 ± 0.035
24,CGCACCTA,0.43 ± 0.0064
25,GGGGAGCA,-0.25 ± 0.0084

row,Sequence,PBM E-score of 8-mer
1,CTGTGAAA,0.396 ± 0.017
2,AAACGTGT,0.368 ± 0.018
3,CCTGTCAC,0.3163 ± 0.0011
4,CCTGGGAG,0.0895 ± 0.0077
5,AAGTGCTG,0.246 ± 0.04
6,GGTGTAGA,0.35 ± 0.009
7,GTGCGTCA,0.187 ± 0.009
8,CGCCCGTC,0.0569 ± 0.029
9,GTCATCTA,-0.0343 ± 0.015
10,ATAATCTC,-0.0752 ± 0.092
11,CACGTGAC,0.286 ± 0.042
12,AATGTTAT,0.0346 ± 0.014
13,AGTGCGAA,0.47263 ± 0.00019
14,GAGGACAC,0.155 ± 0.015
15,GGGGTACC,-0.1738 ± 0.00025
16,CACGTGTA,0.272 ± 0.0034
17,AGTGCTCC,-0.0941 ± 0.03
18,CTCACCGC,0.0406 ± 0.0049
19,CTCACCAC,0.218 ± 0.037
20,AGCTGTCA,0.382 ± 0.022
21,CACCCCCG,0.234 ± 0.018
22,ATATGTTG,-0.00329 ± 0.071
23,AATCTCAG,-0.0558 ± 0.035
24,GTGTCGCA,0.367 ± 0.021
25,AACTAGGC,-0.0665 ± 0.022

row,Sequence,PBM E-score of 8-mer
1,ATTAACAG,0.139 ± 0.014
2,ACGAGGTG,0.419 ± 0.019
3,ACAAGTGA,0.243 ± 0.07
4,CGGTGTTC,-0.0703 ± 0.07
5,TAGTGCAA,0.247 ± 0.024
6,ATCGCAAG,0.177 ± 0.03
7,CAACCTGA,-0.0529 ± 0.059
8,AGTGCGAG,0.408 ± 0.022
9,AAGTGTGC,0.3891 ± 0.00091
10,GTGACAAA,0.38303 ± 5.7e-05
11,CTCAAGGC,-0.137 ± 0.013
12,GTTGTGAA,0.4 ± 0.015
13,CGCGCGCC,0.173 ± 0.064
14,ATGTCACG,0.204 ± 0.017
15,AACAGGTA,0.0912 ± 0.072
16,ACACCACA,0.364 ± 0.017
17,CAACCTAG,-0.0248 ± 0.069
18,ACGAGCTA,-0.118 ± 0.015
19,AATAGGTA,-0.0758 ± 0.075
20,AGACACCC,0.156 ± 0.041
21,AGACTGCG,0.0627 ± 0.0045
22,CAAGGTAA,-0.0662 ± 0.017
23,CTCGGCCC,-0.0368 ± 0.041
24,GCGCGTGA,0.344 ± 0.033
25,CCTGTGAA,0.363 ± 0.011

row,Sequence,PBM E-score of 8-mer
1,ATTGCACA,0.121 ± 0.053
2,CGCGCAAC,0.173 ± 0.066
3,GACGTTCC,-0.197 ± 0.016
4,ACTAACAG,0.1931 ± 0.00053
5,AAGCGATA,0.2613 ± 0.002
6,GGCGCGCA,0.153 ± 0.047
7,CCATGCGC,-0.0395 ± 0.1
8,TATTGCCA,0.0232 ± 0.0082
9,GACACTTA,0.393 ± 0.0065
10,CGAGATCG,0.175 ± 0.058
11,AGCGTTAA,0.36 ± 0.025
12,GCGTCGAC,0.114 ± 0.082
13,AACCTTTC,-0.0391 ± 0.099
14,CGTTTCAA,-0.029 ± 0.015
15,ATAGATGA,-0.0521 ± 0.016
16,CTACCGTC,-0.191 ± 0.04
17,AGGTGGCC,0.075 ± 0.0048
18,AGTGTCGC,0.412 ± 0.016
19,GGTACCAA,-0.0861 ± 0.086
20,GCCGGTCC,-0.235 ± 0.075
21,AGGGTGTG,0.449 ± 0.011
22,ACTTCTAC,0.037 ± 0.013
23,GCACCCGC,0.305 ± 0.035
24,CGTGTGAC,0.399 ± 0.012
25,CATCTCTA,-0.0506 ± 0.074

row,Sequence,PBM E-score of 8-mer
1,GTCAACAA,0.333 ± 0.0095
2,GTAGAGAC,-0.094 ± 0.029
3,GCATGGGC,-0.0364 ± 0.0065
4,CGCAATTC,0.169 ± 0.0051
5,CAGCTCGG,-0.132 ± 0.057
6,ATTATAGG,-0.255 ± 0.027
7,ATTAGCAG,0.0716 ± 0.046
8,CAACACGC,0.203 ± 0.0098
9,AATTCGCA,0.321 ± 0.023
10,AAGCGTGG,0.179 ± 0.047
11,AAGGTGAG,0.445 ± 0.014
12,CAAGTGTA,0.249 ± 0.051
13,CCGTGTGA,0.381 ± 0.017
14,CGCATAGA,-0.0202 ± 0.12
15,AAAAGATA,-0.0313 ± 0.063
16,AACAACAA,0.102 ± 0.0091
17,AGAGGTTC,-0.172 ± 0.065
18,AAGTGTGG,0.417 ± 0.013
19,CCTCTGCA,-0.1407 ± 0.00062
20,CTGGCACA,0.1856 ± 0.00035
21,AACCTCTC,-0.0774 ± 0.028
22,ATAGCCAT,-0.118 ± 0.018
23,ATCGCCTC,0.169 ± 0.061
24,AACGCATG,0.0228 ± 0.0081
25,AATTGTTC,0.0645 ± 0.035

row,Sequence,PBM E-score of 8-mer
1,ACGCGCGA,0.393 ± 0.023
2,TGTTTCAA,-0.0693 ± 0.047
3,AGCACTTC,0.3006 ± 0.0019
4,GCAGGTCA,0.036 ± 0.077
5,ATAACTCC,-0.147 ± 0.029
6,GCTACCTA,-0.0771 ± 0.051
7,AGAAGGTC,-0.2756 ± 0.0017
8,AACACCCG,0.404 ± 0.01
9,CACCTTAC,0.413 ± 0.017
10,ATTGCGAC,-0.0335 ± 0.048
11,ATTGCGAA,0.284 ± 0.041
12,CTGATGCA,0.0385 ± 0.021
13,GTGTTATA,0.4 ± 0.034
14,CCGTGAAC,0.353 ± 0.0099
15,GCTGTCAA,0.318 ± 0.049
16,AACAGAGT,-0.0053 ± 0.1
17,TAAGAGCA,-0.252 ± 0.049
18,CGTGTGAG,0.4011 ± 0.0033
19,AGGCCAAC,-0.0875 ± 0.028
20,CTTAACAC,0.429 ± 0.017
21,CCGGTGTA,0.115 ± 0.037
22,GGCACCCC,0.22 ± 0.003
